Drawing on ChEMBL document CHEMBL4513158, “CO-ADD screening of RKDF (India) compounds”, this text covers Inhibition for 2 compounds.

The Inhibition is the drop in the measured response relative to a control, in per cent.

Results with a measured potency or affinity are listed apart.

For one experiment, the system named is Staphylococcus aureus. The note with it: Concentration 32 ug.mL-1; ASSAY_TEST Inhibition of Bacterial Growth; detection method Absorption (OD600); MEDIA CAMHB; plate type 384well; NBS; CORNING #3640; time 18 hr.
A further experiment has as its system Escherichia coli. Conditions: Concentration 32 ug.mL-1; ASSAY_TEST Inhibition of Bacterial Growth; detection method Absorption (OD600); MEDIA CAMHB; plate type 384well; NBS; CORNING #3640; time 18 hr.

In turn, `CN(C)C(=N)NC(=N)N.Cl` [METFORMIN HYDROCHLORIDE] displayed an Inhibition in the experiment on Staphylococcus aureus of 23.29%.
In the case of `C=C[C@H]1[C@H](O[C@@H]2O[C@H](CO)[C@@H](O)[C@H](O)[C@H]2O)OC=C2C(=O)OCC[C@]21O` [SWERTIAMARIN], the results for the Inhibition in the experiment with Staphylococcus aureus and in the experiment on Escherichia coli were 25.69% and 13.89%, respectively.
